The list is not random: actives were taken first. Their share in the collection is about 2.2%.
FAS TE block: FAS thioesterase domain inhibitors, primary screen, biochemical, fluorescence intensity, uHTS | Fatty acid synthase (Homo sapiens), P49327 | recombinant FAS-TE, OMFH fluorogenic substrate, fluorescence endpoint | inhibition, % at 15 µM | 0.67% of 360,000 active | AID 602261, 2012;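 active = compounds whose normalised, plate-corrected inhibition of enzyme fluorescence in the single-dose primary screen is 50% or more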;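 note: 0% = DMSO with enzyme and 100% = substrate without enzyme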
Cardio protect: cardioprotection against H2O2-induced cell death, primary screen, uHTS, H9c2 cells, ATPLite luminescence; protection from H2O2 cell death, % at 20 µM; 0.63% of 360,000 active; H9c2 cardiomyocytes, H2O2 injury protection, 2 h;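 active = compounds giving at least 50% protection of heart cells from peroxide-induced death in the single-dose screen, raw or plate-pattern-corrected value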;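 note: 0% = DMSO wells with peroxide and 100% = DMSO wells without peroxide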
PLC-beta3 inh: human PLC-beta3 inhibitors, primary screen, biochemical, fluorescence | inhibition, % at 12.2 µM | AID 720704, 2013 | 1-phosphatidylinositol 4,5-bisphosphate phosphodiesterase beta-3 (Homo sapiens), Q01970 | Purified PLC-beta3, fluorogenic substrate | 0.18% of 370,000 active; in the data active = inhibition above about 11%;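 note: 0% = median of compound wells on plate and 100% = full blocker control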
PLCg1 inh: PLC-gamma1 enzyme inhibitors, primary screen, biochemical, fluorescence, purified enzyme. inhibition, % at 12.2 µM. fluorogenic substrate. AID 720700, 2013. 0.84% of 370,000 active; in the data active = inhibition above about 9.5%
Starred values were filed as active, the others as inactive; · = no result given.

SMILES	FAS TE block	Cardio protect	PLC-beta3 inh	PLCg1 inh
COc1ccccc1CN(C(=O)CNC(=O)c1ccco1)C(C(=O)NCC1CCCO1)c1ccccc1 (stereo unspecified)	-5	68*	1	1
CCCCN1CC(COCc2ccccc2)Oc2cccc(Sc3ccc(OC)c(OC)c3)c2S1(=O)=O (stereo unspecified)	·	·	5	3
Cc1ccc(OCC(=O)N/N=C/c2cccc3cccnc23)cc1	4	56*	-8	0
CC1CCN(C(=O)CSc2ccc(-c3cccc([N+](=O)[O-])c3)nn2)CC1	47	10	-3	3
C/C(=N\NC(=O)CN(c1ccccc1)S(C)(=O)=O)c1ccccc1O	3	59*	-6	-1
O=C(CCNC(=O)c1ccc([N+](=O)[O-])cc1)Nc1ccc(F)cc1	47	9	-5	0
COC(=O)[C@@H]1C[C@@H](c2ccccc2)[C@H](C)C1(C)C	9	-8	6	9.7*
C[C@H]1CCC[C@]2(O[C@H](CCO)C[C@@H](O)[C@@H]2O)O1	-10	4	4	2
COc1cc(C2C(C#N)=C(C)NC3=C2C(=O)c2ccccc23)cc(OC)c1OC (stereo unspecified)	-9	128*	1	-2
CCOC(=O)C1CCN(c2cc3c(cc2NC(=O)c2ccccc2OCC)n(C)c(=O)n3C)CC1	10	36	-30	-16
Cc1cccc(C(=O)N/N=C2\CS(=O)(=O)N(C)c3ccsc32)c1	-6	64*	-10	-4
O=C(Cc1ccccc1)N1CCC(Oc2cccnc2)CC1	·	·	-1	0
O=C(CNC(=O)c1[nH]cnc1C(=O)NC(c1ccccc1)c1ccccc1)OCc1ccccc1	15	58*	1	5
CCS(=O)(=O)c1ncc(Cl)c(C(=O)Nc2ccccc2OC)n1	15	-18	-7	-2
O=C(c1ccc(Cl)cc1)c1cnc(-c2ccccc2)s1	-8	3	2	3
O=C(CSc1nc2ccccc2c(=O)[nH]1)c1ccccc1	-6	51*	-1	-2
Cc1cccc(N2C(=O)N3[C@H](c4ccc(Br)cc4)[C@@H]4C(=O)N(C(C)(C)C)C(=O)[C@@H]4[C@]3(C)C2=O)c1	13	0	2	3
Cc1ccc([N+](=O)[O-])cc1N(CC(=O)Nc1ccc(S(=O)(=O)Nc2cccc(C(F)(F)F)c2)cc1)S(C)(=O)=O	29	3	2	9.9*
COc1ccc(C(=O)OCc2ccccc2C#N)cc1S(=O)(=O)N1CCOCC1	-2	14	-1	2
CCOC(=O)N1CCN(C(=O)C[C@H]2C[C@@]3(C(=O)OC)C(=C[C@H](C(C)(C)C)O[C@@H]3C)N(Cc3ccc4c(c3)OCO4)C2=O)CC1	·	·	5	2
CCCSc1nnc(-c2ccco2)n1C	·	·	2	-4
Cc1nnc2ccc(-c3cccc(NC(=O)c4ccc(Cl)nc4)c3)nn12	-4	63*	-12	-3
CC(C)C[C@@]12C(=O)N(c3cccc(Br)c3)C(=O)N1[C@H](c1ccc(F)cc1)[C@@H]1C(=O)N(C3CCCCC3)C(=O)[C@@H]12	86*	-1	3	2
O=C(CSc1nc2ccccc2c(=O)[nH]1)N1CCCCC1	-4	71*	3	2
CC(C)CC(=O)Nc1ccc(C(=O)COC(=O)Cc2n[nH]c(=O)c3ccccc23)cc1	1	72*	-38	-34
SMILES	FAS TE block	Cardio protect	PLC-beta3 inh	PLCg1 inh
O=C(NCCc1ccccc1)OCc1cn(Cc2ccc(F)cc2F)nn1	·	·	-4	-2
COc1nc(Nc2cccc([N+](=O)[O-])c2)nc(OC)n1	1	-4	3	3
Cc1ccc(CSc2ccc(S(=O)(=O)N3CCCC3)cn2)cc1	40	-10	-8	-1
CCn1cc(C(=O)NCc2ccco2)c(=O)c2cc(S(=O)(=O)N3CCc4ccccc4C3)ccc21	47	13	-7	-4
COc1ccc(-c2nnc3ccc(SCC(=O)Nc4nc5ccccc5s4)nn23)cc1OC	3	50*	-1	0
CCc1nc2c(OCCC3CCCCC3)cccn2c1N(C)C(=O)c1cccs1	16	-6	5	6
CCc1nc2ccc(C(=O)Nc3ccc4c(c3)OCC(=O)N4)cn2c1N(C)C(=O)Cc1ccccc1	-9	18	-1	0
